Source: PubChem BioAssay (Tox21)
Results filed as inconclusive are left out. Where a call stands in place of a potency, no number is given. Calls of active or inactive are those of the source. Unless noted, calls follow the shape of the dose curve; as a rule, active = well fitted curve in the direction sought with a large enough effect in the repeat runs; inconclusive = weak or mixed curves; inactive = no such curve, though single readings can be large; an effect the other way counts as inactive or inconclusive.

Assays:
[1] = target: Estrogen receptor beta (Homo sapiens) (UniProt Q92731); experiment: qHTS assay to identify small molecule antagonists of the estrogen receptor beta (ER-beta) signaling pathway (AID 1259378; active = well fitted inhibition curve with a large enough effect in the signal ratio in the repeat runs, not every such curve was filed as active; the % refers to the signal ratio)
Procedure, shortened: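 ER-beta-UAS-bla HEK293T cells in 2% charcoal-stripped FBS medium treated with compound plus 1nM final 17-beta-estradiol for 16 hr at 37C. Beta-lactamase reporter read by FRET substrate fluorescence after 2 hours at room temperature.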

[2] = qHTS assay to identify small molecule agonists of the androgen receptor (AR) signaling pathway in the presence of an antagonist - cell viability counter screen (AID 1259379);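 also: MDA-kb2 human breast cancer cells carrying an MMTV luciferase reporter; series mostly up to about 92 µM; nearly all actives have a fitted effect of over 25% in size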
Procedure, shortened: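 Fluorescence from CellTiter-Fluor, added after 15 hr and read 1 hr later, gave cell viability. Cells were MDA-kb2 exposed to compounds (15 concentrations) in the presence of 3.0uM nilutamide at 37C, 0% CO2.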

[3] = qHTS assay to identify small molecule agonists of the estrogen receptor beta (ER-beta) signaling pathway - cell viability counter screen (AID 1259380); also: nearly all actives have a fitted effect of over 30% in size
Procedure, shortened: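 Same-well viability counter screen. Cells: ER-beta-UAS-bla HEK293T, plated 6 hr before compound, in 2% charcoal-stripped FBS. Compound exposure 16 hr, 37C; viability by CellTiter-Glo luminescence after 30 min at room temperature.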

[4] = qHTS assay to identify small molecule antagonists of the estrogen receptor beta (ER-beta) signaling pathway - cell viability counter screen (AID 1259382); also: series mostly up to about 92 µM; nearly all actives have a fitted effect of over 55% in size
Procedure, shortened: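 Following a 6 hr plating period, HEK293T cells carrying a UAS-driven beta-lactamase reporter under ER-beta control received compounds and 1nM E2 (final). After 16 hr at 37C and 2 hr substrate loading, CellTiter-Glo luminescence indicated viability.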

[5] = target: Estrogen receptor (Homo sapiens) (UniProt P03372); experiment: qHTS assay to identify small molecule agonists of the estrogen receptor alpha (ER-alpha) signaling pathway in the presence of an antagonist (AID 1259383; calls by dose curve; also: top concentration of the series differs between compounds; nearly all actives have a fitted effect of over 15% in size)
Procedure, shortened: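 Cells are hormone-deprived for 5 days (charcoal-stripped FBS, no phenol red), plated for 24hr, spiked with 10.0nM ICI-182,780, then dosed at 15 concentrations. After 22hr at 37C, ONE-Glo luminescence reports ERE-luciferase activity.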

[6] = qHTS assay to identify small molecule agonists of the estrogen receptor alpha (ER-alpha) signaling pathway in the presence of an antagonist - cell viability counter screen (AID 1259386);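 also: cells exposed to compounds for 22 h at 37 °C before the viability read; nearly all actives have a fitted effect of over 30% in size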; also: potency is read from the fitted curve at half-maximal effect
Procedure, shortened: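 Cells are starved of estrogens for 5 days in charcoal-stripped serum, seeded for 24hr and co-treated with ICI-182,780 (10.0nM final) and test compounds. After 22hr at 37C, viability is read as CellTiter-Fluor fluorescence.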

[7] = target: Progesterone receptor (Homo sapiens) (UniProt P06401); experiment: qHTS assay to identify small molecule agonists of the progesterone receptor (PR) signaling pathway (AID 1346784; calls by dose curve; also: nearly all actives have a fitted effect of over 30% in size)
Procedure, shortened: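 Agonist mode, quantitative HTS format in a HEK 293T line expressing a UAS-controlled beta-lactamase reporter; 16 hr compound exposure at 37C in 2% charcoal-stripped FBS, then LiveBLAzer B/G FRET fluorescence.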

[8] = target: Progesterone receptor (Homo sapiens) (UniProt P06401); experiment: qHTS assay to identify small molecule antagonists of the progesterone receptor (PR) signaling pathway (AID 1346795; active = well fitted inhibition curve with a large enough effect in the signal ratio in the repeat runs, not every such curve was filed as active; the % refers to the signal ratio; also: potency is read from the fitted curve at half-maximal effect)
Procedure, shortened: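 HEK293T PR-UAS-bla reporter cells in charcoal-stripped serum (2%) received compound after a 6 hr settling period, followed by R5020 agonist at 1 nM final; 16 hr incubation preceded the FRET substrate step and fluorescence measurement.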

[9] = qHTS assay to identify small molecule agonists of the progesterone receptor (PR) signaling pathway - cell viability counter screen (AID 1346799; calls by dose curve; also: nearly all actives have a fitted effect of over 45% in size)
Procedure, shortened: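 Counter screen for cytotoxicity: compound-treated PR-UAS-bla HEK293T cells (16 hr, 37C, 5% CO2) were assayed with CellTiter-Glo, luminescence measured after 30 min at room temperature.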

[10] = qHTS assay to identify small molecule antagonists of the TGF-beta/Smad signaling pathway - cell viability counter screen (AID 1346824); also: nearly all actives have a fitted effect of over 50% in size
Procedure, shortened: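 SBE-bla HEK 293T cells, incubated overnight, then compound plus 0.25 ng/mL TGF-beta1 (stock added) for 5 hr at 37 C. Viability was read in the same wells by CellTiter-Glo luminescence after 30 min at room temperature.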

[11] = qHTS assay to identify small molecule agonists of the TGF-beta/Smad signaling pathway - cell viability counter screen (AID 1346829); also: top concentration of the series differs between compounds; nearly all actives have a fitted effect of over 45% in size
Procedure, shortened: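 Same-well cytotoxicity: CellTiter-Glo added after the 2 hr room-temperature beta-lactamase substrate step, luminescence measured 30 min later; cells had 5 hr of compound at 37 C.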

[12] = qHTS assay to identify small molecule agonists of the TGF-beta/Smad signaling pathway (AID 1346859; active = well fitted activation curve with a large enough effect in the signal ratio in the repeat runs, not every such curve was filed as active; the % refers to the signal ratio; also: series mostly up to about 77 µM)
Procedure, shortened: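 Smad-responsive beta-lactamase reporter cells (HEK 293T) received compounds from DMSO stocks after overnight attachment, were incubated 5 hr, then treated 2 hr with FRET substrate before dual-emission fluorescence measurement (405 nm excitation).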

[13] = qHTS assay to identify small molecule agonists or antagonists of the thyroid stimulating hormone receptor (TSHR) signaling pathway - wild type cell line counter screen (AID 1259384; calls by dose curve)
Procedure, shortened: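 Wild-type Hek293 cells, 800/well, 18 h at 37C, then compound with Ro20-1724 for 30 min RT. cAMP by HTRF (cAMP-d2/anti-cAMP cryptate), 1 h RT, fluorescence read. 15 concentrations, triplicates.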

[14] = target: Thyrotropin receptor (Homo sapiens) (UniProt P16473); experiment: qHTS assay to identify small molecule antagonists of the thyroid stimulating hormone receptor (TSHR) signaling pathway (AID 1259385; calls by dose curve; also: nearly all actives have a fitted effect of over 20% in size)
Procedure, shortened: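 TSHR-HEK293 cells (800/well) plated 18 h, then compounds with Ro20-1724 and TSH at 1.5 ng/mL final, 30 min at room temperature. cAMP quantified by HTRF (cAMP-d2/anti-cAMP-cryptate, 1 h); 15 concentrations in triplicate.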

[15] = qHTS assay to identify small molecule antagonists of the progesterone receptor (PR) signaling pathway - cell viability counter screen (AID 1346798); also: series mostly up to about 92 µM; nearly all actives have a fitted effect of over 50% in size
Procedure, shortened: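 Same-well multiplex: after 16 hr at 37C with compound and R5020 stimulation, HEK293T cells carrying a UAS-bla reporter received LiveBLAzer substrate (2 hr RT), then CellTiter-Glo (30 min RT) for luminescent viability.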

[16] = target: Androgen receptor (Homo sapiens) (UniProt P10275); experiment: qHTS assay to identify small molecule agonists of the androgen receptor (AR) signaling pathway in the presence of an antagonist (AID 1259381; calls by dose curve; also: nearly all actives have a fitted effect of over 15% in size)
Procedure, shortened: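 Cells are MDA-kb2 (human breast carcinoma, MMTV-luc, AR/GR responsive). Nilutamide is present at 3.0uM final throughout; compounds are added at 15 concentrations and incubated 16hr at 37C before ONE-Glo luminescence detection.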

[17] = target: Thyrotropin-releasing hormone receptor (Homo sapiens) (UniProt P34981); experiment: qHTS assay to identify small molecule antagonists of the thyrotropin-releasing hormone receptor (TRHR) signaling pathway (AID 1346877; active = well fitted inhibition curve with a large enough effect in the repeat runs, not every such curve was filed as active; also: series mostly up to about 51 µM)
Procedure, shortened: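 Cells (TRHR-HEK293) are plated and kept 18 h at 37 °C/5% CO2. A calcium-sensitive dye is added for 2 h, compound follows for 5 min at room temperature, and TRH is then given at 1 nM final.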

[18] = target: Thyrotropin-releasing hormone receptor (Homo sapiens) (UniProt P34981); experiment: qHTS assay to identify small molecule agonists of the thyrotropin-releasing hormone receptor (TRHR) signaling pathway (AID 1346891; calls by dose curve;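 also: HEK293 cells expressing TRHR with calcium dye readout; series mostly up to about 58 µM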)
Procedure, shortened: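 Agonist-mode calcium mobilisation screen: TRHR-transfected HEK293 cells cultured overnight (18 h), dye-loaded for 2 h at 37 °C, exposed to compounds, and monitored by fluorescence for 3 min.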

Chain of Thyrotropin-releasing hormone receptor (Homo sapiens) (P34981 whole entry, looked up): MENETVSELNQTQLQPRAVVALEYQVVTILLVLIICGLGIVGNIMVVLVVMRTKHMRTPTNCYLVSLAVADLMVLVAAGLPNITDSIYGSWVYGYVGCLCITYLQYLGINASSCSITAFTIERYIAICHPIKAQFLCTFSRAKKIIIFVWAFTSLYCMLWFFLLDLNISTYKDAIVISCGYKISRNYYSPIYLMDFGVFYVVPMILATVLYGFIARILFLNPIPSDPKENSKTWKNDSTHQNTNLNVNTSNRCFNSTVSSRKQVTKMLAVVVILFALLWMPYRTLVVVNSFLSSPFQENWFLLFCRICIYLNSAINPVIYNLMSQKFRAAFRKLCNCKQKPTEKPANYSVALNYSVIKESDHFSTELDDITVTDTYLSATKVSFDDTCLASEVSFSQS
Chain of Estrogen receptor (Homo sapiens) (P03372 whole entry, looked up): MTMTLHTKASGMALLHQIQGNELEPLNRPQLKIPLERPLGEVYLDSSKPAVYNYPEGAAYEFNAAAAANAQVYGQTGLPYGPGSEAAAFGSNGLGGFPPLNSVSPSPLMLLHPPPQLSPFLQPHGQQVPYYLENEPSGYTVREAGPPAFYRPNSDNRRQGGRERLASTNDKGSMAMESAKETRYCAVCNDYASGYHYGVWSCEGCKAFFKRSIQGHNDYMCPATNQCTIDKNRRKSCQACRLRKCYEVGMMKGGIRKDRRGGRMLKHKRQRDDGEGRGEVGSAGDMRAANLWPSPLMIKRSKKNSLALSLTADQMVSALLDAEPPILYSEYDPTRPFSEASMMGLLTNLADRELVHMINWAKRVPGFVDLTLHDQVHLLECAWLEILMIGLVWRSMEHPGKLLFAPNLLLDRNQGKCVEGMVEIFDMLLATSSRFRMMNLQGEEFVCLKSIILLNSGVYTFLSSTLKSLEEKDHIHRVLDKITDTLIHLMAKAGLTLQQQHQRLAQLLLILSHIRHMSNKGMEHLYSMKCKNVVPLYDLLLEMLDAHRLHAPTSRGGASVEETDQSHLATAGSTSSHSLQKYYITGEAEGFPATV
Chain of Progesterone receptor (Homo sapiens) (P06401 whole entry, looked up): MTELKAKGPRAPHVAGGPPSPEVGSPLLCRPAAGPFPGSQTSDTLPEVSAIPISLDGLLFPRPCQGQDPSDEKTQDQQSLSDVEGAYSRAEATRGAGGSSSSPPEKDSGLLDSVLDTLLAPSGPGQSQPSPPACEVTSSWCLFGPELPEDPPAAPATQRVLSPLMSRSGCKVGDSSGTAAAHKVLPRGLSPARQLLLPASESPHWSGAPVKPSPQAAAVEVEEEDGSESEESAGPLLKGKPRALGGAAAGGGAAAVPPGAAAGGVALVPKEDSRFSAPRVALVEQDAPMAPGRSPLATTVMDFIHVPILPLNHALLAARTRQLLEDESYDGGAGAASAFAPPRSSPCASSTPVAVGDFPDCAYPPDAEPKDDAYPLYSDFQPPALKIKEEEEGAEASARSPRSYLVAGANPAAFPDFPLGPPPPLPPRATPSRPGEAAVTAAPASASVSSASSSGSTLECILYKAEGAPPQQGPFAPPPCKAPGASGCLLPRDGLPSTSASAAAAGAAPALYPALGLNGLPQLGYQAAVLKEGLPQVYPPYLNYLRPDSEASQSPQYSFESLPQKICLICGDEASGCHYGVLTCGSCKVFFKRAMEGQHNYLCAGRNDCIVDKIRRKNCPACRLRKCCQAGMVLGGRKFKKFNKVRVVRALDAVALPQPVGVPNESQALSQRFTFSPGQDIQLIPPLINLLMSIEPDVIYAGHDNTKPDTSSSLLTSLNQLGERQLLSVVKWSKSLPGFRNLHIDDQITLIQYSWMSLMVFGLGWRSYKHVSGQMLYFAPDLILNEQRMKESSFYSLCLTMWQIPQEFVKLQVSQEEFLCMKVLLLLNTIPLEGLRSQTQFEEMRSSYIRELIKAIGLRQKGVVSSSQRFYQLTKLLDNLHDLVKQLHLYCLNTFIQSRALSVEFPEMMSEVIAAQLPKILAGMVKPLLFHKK
Chain of Estrogen receptor beta (Homo sapiens) (Q92731 whole entry, looked up): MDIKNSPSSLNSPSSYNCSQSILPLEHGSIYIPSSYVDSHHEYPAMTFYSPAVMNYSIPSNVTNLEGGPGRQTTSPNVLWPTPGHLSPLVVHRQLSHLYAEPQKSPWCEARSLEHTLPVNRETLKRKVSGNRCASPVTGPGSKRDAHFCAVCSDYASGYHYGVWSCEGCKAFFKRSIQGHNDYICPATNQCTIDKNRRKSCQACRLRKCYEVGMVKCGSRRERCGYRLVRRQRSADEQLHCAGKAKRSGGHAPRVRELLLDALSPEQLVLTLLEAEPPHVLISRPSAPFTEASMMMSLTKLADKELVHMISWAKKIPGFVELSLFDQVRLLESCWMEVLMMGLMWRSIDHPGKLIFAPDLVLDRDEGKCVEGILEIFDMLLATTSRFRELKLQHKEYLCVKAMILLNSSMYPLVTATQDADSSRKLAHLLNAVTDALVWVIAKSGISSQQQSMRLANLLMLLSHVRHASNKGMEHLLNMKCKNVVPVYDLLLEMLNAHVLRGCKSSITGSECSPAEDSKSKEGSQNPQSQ
Chain of Thyrotropin receptor (Homo sapiens) (P16473 whole entry, looked up): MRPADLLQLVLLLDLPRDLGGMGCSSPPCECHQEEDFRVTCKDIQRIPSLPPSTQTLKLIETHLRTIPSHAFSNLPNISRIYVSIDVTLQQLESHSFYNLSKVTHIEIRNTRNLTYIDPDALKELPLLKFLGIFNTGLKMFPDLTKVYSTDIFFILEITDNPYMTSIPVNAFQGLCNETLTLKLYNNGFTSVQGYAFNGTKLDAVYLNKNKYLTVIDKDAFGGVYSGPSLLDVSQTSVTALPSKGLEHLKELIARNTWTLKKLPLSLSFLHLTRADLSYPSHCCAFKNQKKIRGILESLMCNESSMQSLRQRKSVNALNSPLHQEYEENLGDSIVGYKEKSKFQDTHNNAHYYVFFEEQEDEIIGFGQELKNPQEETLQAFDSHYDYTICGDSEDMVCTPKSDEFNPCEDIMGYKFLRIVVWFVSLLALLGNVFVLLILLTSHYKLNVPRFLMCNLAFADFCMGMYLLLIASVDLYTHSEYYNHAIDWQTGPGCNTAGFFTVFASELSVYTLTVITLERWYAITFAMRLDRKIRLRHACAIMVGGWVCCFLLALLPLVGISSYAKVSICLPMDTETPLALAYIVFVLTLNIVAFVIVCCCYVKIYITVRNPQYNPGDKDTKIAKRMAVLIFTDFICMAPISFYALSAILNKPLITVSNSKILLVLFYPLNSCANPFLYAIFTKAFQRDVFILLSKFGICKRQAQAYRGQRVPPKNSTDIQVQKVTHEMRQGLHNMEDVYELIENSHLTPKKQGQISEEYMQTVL
Chain of Androgen receptor (Homo sapiens) (P10275 whole entry, looked up): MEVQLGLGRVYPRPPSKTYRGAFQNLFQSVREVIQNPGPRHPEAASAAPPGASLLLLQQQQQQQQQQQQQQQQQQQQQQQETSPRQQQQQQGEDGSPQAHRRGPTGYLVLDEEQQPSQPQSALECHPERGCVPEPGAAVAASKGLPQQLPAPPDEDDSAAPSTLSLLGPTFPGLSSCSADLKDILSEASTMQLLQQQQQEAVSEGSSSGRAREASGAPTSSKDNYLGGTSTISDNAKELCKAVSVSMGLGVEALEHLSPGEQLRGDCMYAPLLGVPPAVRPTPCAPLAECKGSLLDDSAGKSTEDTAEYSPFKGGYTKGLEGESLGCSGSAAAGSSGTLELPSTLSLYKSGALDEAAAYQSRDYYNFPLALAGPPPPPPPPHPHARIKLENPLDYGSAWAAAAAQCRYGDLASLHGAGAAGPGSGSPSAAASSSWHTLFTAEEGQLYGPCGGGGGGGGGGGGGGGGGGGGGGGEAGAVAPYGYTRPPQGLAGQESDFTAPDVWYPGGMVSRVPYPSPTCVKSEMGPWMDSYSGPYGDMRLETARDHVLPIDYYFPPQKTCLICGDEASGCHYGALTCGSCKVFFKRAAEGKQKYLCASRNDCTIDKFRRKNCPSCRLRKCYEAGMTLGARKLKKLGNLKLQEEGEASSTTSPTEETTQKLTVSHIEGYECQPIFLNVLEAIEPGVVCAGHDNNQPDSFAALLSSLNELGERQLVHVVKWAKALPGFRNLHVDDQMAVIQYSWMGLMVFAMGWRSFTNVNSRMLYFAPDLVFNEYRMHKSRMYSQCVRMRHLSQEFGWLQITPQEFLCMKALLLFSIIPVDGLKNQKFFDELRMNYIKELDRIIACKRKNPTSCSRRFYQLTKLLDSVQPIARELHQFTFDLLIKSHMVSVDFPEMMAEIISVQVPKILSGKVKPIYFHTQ

| Compound | Potency [1] | Potency [2] | Potency [3] | outcome [4] | Potency [5] | Potency [6] | Potency [7] | Potency [8] | Potency [9] | outcome [10] | outcome [11] | outcome [12] | outcome [13] | Potency [14] | Potency [15] | Potency [16] | outcome [17] | Potency [18] |
| --- | --- | --- | --- | --- | --- | --- | --- | --- | --- | --- | --- | --- | --- | --- | --- | --- | --- | --- |
| O=C(O[C@@H](C(=O)O)[C@@H](OC(=O)c1ccccc1)C(=O)O)c1ccccc1 | inactive | inactive | inactive | inactive | inactive | inactive | inactive | inactive | inactive | inactive | inactive | inactive |  |  |  |  |  |  |
| CCOC(=O)C(Br)c1ccccc1 (stereo not drawn) | inactive | inactive |  | inactive | inactive | inactive |  |  | inactive | inactive | inactive | inactive | inactive | inactive | inactive |  |  |  |
| COC(=O)C(C)O (stereo not drawn) |  | inactive | inactive | inactive | inactive | inactive | inactive |  | inactive | inactive | inactive | inactive | inactive | inactive | inactive | inactive | inactive | inactive |
| CN(C)CC[C@@H](c1ccc(Cl)cc1)c1ccccn1 |  | inactive |  | inactive |  | inactive | inactive | inactive | inactive | inactive | inactive | inactive | inactive | inactive | inactive |  | inactive | inactive |
| CCOc1ccc2nc(N)sc2c1 |  | inactive |  | inactive | inactive | inactive | inactive | 60.6 µM (active) | inactive | inactive | inactive | inactive | inactive | inactive | inactive |  | inactive | inactive |
| CN1CCN(C2=Nc3cc(F)ccc3Cc3ccccc32)CC1 |  | inactive |  |  | inactive | inactive | inactive | 18.8 µM (active) |  | inactive | inactive | inactive | inactive | inactive |  | inactive | inactive | inactive |
| Cc1c[nH]c(=S)[nH]c1=O | inactive | inactive | inactive | inactive | inactive | inactive | inactive |  |  | inactive | inactive | inactive |  |  | inactive |  |  |  |
| CCC(=O)O[C@]1(C(=O)SCF)[C@H](C)C[C@H]2[C@@H]3C[C@H](F)C4=CC(=O)C=C[C@]4(C)[C@@]3(F)[C@@H](O)C[C@@]21C |  | inactive | inactive | inactive | inactive | inactive |  |  | inactive | inactive | inactive | inactive | inactive |  | inactive |  | inactive | inactive |
| CCCCCOc1ccc(C2SC(=O)NC2=O)cc1OCC (stereo not drawn) |  | inactive |  |  | inactive | inactive | inactive | inactive | inactive | inactive | inactive |  | inactive | inactive | inactive | inactive | inactive | inactive |
| CS(=O)(=O)c1ccc([C@@H](O)[C@@H](CF)NC(=O)C(Cl)Cl)cc1 |  | inactive |  | inactive | inactive | inactive | inactive | inactive | inactive | inactive | inactive | inactive | inactive | inactive | inactive |  | inactive | inactive |
| NC1=NCC2c3ccccc3Cc3ccccc3N12 (stereo not drawn) |  | inactive | inactive | inactive |  | inactive | inactive | inactive |  | inactive | inactive | inactive |  |  | inactive |  | inactive | inactive |
| CC1(C)C(=O)N(Cl)C(=O)N1Br |  | inactive | inactive | inactive |  |  |  | inactive | inactive | inactive | inactive | inactive |  |  | inactive |  | inactive | inactive |
| CC(C)OC(C)C |  | inactive | inactive | inactive | inactive | inactive | inactive | inactive |  | inactive | inactive | inactive | inactive | inactive | inactive |  |  |  |
| FC(F)(F)C(Cl)(Cl)Cl | inactive | inactive | inactive | inactive | inactive |  | inactive | inactive |  | inactive | inactive | inactive | inactive | inactive |  |  | inactive | inactive |
| O=S(=O)(O)C(F)(F)F | inactive | inactive |  | inactive | inactive |  | inactive |  |  | inactive | inactive | inactive | inactive | inactive |  |  | inactive | inactive |
| CCOc1ccc(NS(=O)(=O)c2ccc(N)cc2)nn1 | inactive | inactive | inactive | inactive |  | inactive | inactive |  | inactive | inactive | inactive | inactive | inactive | inactive | inactive |  |  |  |
| Nc1ccc(Oc2ccc(N)c(N)c2)cc1 |  | inactive |  | inactive | inactive | 54.5 µM (active) |  |  |  | inactive | inactive | inactive | inactive |  |  |  | inactive | inactive |
| C=CC(C)(O)CC/C=C(\C)CCC=C(C)C (stereo not drawn) | inactive | inactive | inactive | inactive |  | inactive |  | inactive |  | inactive | inactive | inactive |  |  | inactive |  | inactive | inactive |
| NC(=O)NS(=O)(=O)c1ccc(Cl)cc1 |  | inactive | inactive | inactive | inactive | inactive | inactive | inactive |  | inactive | inactive | inactive | inactive | inactive | inactive | inactive | inactive | inactive |
